± gives the standard deviation of the averaged measurements. About 6,500 targets were measured; listed, in parts, are those with the largest changes and a random draw of the rest.

In the supplement of paper PMC6411743 one finds NP40-soluble protein abundance data, which are given here for 25 targets.

Compound in the test: Nc1ncnc2c1ncn2[C@@H]1O[C@H](COP(=O)(O)OP(=O)(O)OP(=O)(O)O)[C@@H](O)[C@H]1O [adenosine triphosphate]
The test can be described thus: NP40-soluble protein abundance relative to vehicle (solubility fold change) (ratio); higher = more soluble protein in presence of ATP. Put shortly: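 In three independent experiments, Jurkat crude lysate made by Dounce homogenisation was treated for 10 min at room temperature and then 3 min at 37 °C with eight concentrations ranging from 0.1 to 10 mM. It was then solubilised with 0.8% NP40 plus benzonase for 60 min at 4 °C and ultracentrifuged. The supernatant was TMT-labelled for LC-MS/MS, and each value is the fold change against the detergent-processed vehicle for the same replicate, using vsn-normalised intensities.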

UniProt O43865, sequence (O43865 whole entry): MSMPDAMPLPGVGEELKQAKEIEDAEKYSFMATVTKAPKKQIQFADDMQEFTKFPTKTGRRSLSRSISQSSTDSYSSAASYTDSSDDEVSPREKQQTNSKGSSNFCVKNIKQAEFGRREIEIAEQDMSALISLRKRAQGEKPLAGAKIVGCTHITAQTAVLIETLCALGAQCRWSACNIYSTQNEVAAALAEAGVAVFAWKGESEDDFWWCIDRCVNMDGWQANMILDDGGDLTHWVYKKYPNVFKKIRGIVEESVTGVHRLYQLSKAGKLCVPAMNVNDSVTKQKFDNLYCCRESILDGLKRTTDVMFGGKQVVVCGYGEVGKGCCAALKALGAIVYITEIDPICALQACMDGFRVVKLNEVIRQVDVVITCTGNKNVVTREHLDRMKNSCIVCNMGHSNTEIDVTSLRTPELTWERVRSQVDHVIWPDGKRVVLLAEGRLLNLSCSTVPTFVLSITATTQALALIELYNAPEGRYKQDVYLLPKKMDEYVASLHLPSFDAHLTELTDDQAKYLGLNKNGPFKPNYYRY
UniProt Q12851, sequence (Q12851 whole entry, one chain of several): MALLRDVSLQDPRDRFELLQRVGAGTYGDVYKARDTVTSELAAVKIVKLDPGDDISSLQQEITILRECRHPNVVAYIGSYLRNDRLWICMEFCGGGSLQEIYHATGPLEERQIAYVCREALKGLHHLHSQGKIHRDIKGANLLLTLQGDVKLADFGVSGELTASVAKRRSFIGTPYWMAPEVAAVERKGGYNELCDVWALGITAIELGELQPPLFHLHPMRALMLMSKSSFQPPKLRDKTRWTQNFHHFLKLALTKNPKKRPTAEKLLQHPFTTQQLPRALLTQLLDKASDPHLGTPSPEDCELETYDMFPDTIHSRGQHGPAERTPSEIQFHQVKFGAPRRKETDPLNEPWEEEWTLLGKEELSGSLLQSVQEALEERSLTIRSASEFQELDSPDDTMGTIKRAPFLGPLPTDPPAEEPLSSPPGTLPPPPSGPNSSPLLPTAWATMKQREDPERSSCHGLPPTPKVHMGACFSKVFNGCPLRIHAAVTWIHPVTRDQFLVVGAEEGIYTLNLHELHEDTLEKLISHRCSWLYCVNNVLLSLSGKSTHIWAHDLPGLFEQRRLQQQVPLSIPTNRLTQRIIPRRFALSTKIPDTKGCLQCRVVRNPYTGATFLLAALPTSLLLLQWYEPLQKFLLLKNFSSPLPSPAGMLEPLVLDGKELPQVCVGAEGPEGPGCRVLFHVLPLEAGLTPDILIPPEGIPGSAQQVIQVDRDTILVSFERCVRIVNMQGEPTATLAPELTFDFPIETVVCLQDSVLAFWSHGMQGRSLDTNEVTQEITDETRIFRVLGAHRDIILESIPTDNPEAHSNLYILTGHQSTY
UniProt Q8WWI1, sequence (Q8WWI1 whole entry, one chain of several): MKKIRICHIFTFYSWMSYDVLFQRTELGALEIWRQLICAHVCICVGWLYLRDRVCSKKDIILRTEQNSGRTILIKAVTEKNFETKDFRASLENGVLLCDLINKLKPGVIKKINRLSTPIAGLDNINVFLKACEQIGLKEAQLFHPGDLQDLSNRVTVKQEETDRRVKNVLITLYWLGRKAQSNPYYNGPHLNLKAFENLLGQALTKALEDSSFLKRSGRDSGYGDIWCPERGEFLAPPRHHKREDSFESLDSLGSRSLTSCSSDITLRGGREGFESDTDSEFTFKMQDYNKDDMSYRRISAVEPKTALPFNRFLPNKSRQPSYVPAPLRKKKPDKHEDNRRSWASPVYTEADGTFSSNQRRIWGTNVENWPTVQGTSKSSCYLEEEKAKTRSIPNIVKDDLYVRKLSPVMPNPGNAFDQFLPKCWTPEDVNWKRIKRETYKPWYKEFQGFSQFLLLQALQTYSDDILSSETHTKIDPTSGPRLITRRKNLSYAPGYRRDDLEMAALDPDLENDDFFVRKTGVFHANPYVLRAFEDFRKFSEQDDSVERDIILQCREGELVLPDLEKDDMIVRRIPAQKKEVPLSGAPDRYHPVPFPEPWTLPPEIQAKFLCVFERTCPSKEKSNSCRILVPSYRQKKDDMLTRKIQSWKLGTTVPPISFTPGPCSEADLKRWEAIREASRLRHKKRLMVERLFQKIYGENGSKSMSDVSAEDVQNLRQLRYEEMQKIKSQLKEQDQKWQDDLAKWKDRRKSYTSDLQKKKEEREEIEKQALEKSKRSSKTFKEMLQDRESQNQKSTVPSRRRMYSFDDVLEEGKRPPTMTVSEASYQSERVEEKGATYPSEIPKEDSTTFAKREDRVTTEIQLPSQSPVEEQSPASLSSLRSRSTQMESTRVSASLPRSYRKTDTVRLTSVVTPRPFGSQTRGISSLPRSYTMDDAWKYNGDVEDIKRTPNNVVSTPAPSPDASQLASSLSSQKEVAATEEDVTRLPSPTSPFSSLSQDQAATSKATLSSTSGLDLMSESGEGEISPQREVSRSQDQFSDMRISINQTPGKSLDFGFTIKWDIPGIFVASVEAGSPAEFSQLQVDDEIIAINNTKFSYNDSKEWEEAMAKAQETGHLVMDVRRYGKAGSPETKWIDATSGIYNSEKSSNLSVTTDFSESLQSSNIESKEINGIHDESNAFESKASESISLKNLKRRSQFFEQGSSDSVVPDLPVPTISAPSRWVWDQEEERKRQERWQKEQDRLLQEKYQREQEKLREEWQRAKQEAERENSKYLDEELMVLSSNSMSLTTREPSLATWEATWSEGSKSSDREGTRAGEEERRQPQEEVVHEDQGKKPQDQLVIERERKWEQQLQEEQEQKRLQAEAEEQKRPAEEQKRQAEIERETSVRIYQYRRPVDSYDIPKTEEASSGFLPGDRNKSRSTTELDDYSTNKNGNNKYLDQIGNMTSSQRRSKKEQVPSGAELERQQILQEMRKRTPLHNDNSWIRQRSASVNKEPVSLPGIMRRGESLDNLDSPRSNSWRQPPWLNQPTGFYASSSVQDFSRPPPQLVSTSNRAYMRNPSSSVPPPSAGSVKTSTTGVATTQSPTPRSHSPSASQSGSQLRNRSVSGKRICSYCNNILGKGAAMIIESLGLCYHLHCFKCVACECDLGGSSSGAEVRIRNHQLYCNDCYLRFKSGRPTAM
UniProt O43795, sequence (O43795 whole entry, one chain of several): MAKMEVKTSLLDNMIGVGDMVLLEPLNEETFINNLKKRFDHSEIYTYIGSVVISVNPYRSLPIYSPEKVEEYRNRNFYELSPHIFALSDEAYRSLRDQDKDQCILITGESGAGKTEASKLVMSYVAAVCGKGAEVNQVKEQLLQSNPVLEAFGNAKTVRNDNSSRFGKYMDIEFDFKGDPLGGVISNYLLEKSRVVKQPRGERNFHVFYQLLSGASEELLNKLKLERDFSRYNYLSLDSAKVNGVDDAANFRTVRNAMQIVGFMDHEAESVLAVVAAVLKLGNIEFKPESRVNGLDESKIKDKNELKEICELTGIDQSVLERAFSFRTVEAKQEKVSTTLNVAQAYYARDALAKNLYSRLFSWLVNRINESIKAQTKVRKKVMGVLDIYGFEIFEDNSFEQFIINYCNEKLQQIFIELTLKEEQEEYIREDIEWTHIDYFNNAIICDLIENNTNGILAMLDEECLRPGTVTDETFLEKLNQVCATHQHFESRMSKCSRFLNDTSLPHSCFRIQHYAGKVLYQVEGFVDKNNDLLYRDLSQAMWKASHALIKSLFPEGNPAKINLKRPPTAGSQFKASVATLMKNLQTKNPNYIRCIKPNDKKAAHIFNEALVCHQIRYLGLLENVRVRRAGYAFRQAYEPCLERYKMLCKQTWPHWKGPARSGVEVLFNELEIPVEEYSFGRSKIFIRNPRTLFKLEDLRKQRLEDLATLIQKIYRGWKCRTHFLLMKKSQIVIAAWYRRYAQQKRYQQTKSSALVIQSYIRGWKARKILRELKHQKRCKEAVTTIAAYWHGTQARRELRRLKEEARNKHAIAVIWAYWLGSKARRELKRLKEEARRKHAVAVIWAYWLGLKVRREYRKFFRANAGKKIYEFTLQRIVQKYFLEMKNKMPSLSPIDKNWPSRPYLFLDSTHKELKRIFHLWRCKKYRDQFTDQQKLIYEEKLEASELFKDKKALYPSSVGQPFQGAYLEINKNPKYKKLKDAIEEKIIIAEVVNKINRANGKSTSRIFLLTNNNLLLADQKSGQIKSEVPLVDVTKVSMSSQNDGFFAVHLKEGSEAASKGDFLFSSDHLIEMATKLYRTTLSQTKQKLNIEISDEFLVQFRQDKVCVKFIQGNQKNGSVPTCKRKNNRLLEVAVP
UniProt A0PK00, sequence (A0PK00 whole entry): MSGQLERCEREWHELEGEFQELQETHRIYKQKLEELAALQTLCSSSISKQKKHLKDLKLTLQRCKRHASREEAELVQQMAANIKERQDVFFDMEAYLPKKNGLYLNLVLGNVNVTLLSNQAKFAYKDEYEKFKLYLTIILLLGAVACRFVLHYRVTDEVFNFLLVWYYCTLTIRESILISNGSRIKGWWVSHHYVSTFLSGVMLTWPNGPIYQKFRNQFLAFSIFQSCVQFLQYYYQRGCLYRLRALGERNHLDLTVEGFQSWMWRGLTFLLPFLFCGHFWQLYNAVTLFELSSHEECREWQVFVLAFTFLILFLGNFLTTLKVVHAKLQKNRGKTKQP
UniProt P78549, sequence (P78549 whole entry, one chain of several): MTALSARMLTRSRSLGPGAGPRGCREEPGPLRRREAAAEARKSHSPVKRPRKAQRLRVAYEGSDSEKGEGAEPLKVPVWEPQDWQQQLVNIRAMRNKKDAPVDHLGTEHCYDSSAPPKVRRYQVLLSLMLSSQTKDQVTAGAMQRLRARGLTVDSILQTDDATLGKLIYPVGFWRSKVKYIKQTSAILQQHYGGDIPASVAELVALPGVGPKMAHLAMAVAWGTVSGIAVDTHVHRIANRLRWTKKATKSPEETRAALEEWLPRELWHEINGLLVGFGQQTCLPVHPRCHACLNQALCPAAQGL
UniProt P78537, sequence (P78537 whole entry, one chain of several): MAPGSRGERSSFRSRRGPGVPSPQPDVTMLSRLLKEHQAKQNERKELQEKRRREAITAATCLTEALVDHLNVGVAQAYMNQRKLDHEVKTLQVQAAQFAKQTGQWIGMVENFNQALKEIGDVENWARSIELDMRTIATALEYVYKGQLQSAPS

Consider PDLIM1 (UniProt O00151), for which the NP40-soluble protein abundance reads like this: (concentration: 1mM) 0.963 ± 0.054; (concentration: 2mM) 0.958 ± 0.031; (concentration: 4mM) 0.944 ± 0.041; (concentration: 6mM) 0.971 ± 0.016; (concentration: 8mM) 0.939 ± 0.035; (concentration: 10mM) 0.919 ± 0.036.

M0R042|P04350 (UniProt P04350): the NP40-soluble protein abundance was 1.01 ± 0.089 (concentration: 1mM); 0.962 ± 0.037 (concentration: 2mM); 1.02 ± 0.034 (concentration: 4mM); 0.934 ± 0.058 (concentration: 6mM); 1.02 ± 0.018 (concentration: 8mM); 0.955 ± 0.071 (concentration: 10mM).

Turning to UniProt O43865, the NP40-soluble protein abundance reads like this: (concentration: 1mM) 0.982 ± 0.1; (concentration: 2mM) 0.965 ± 0.063; (concentration: 4mM) 0.963 ± 0.076; (concentration: 6mM) 0.973 ± 0.1; (concentration: 8mM) 0.96 ± 0.081; (concentration: 10mM) 0.969 ± 0.043.

With “C9J0K6|P30626|P30626-2|P30626-3 (UniProt P30626)”, the NP40-soluble protein abundance by setting is: (concentration: 1mM) 0.887 ± 0.066; (concentration: 2mM) 0.921 ± 0.078; (concentration: 4mM) 0.892 ± 0.039; (concentration: 6mM) 0.911 ± 0.072; (concentration: 8mM) 0.896 ± 0.011; (concentration: 10mM) 0.811 ± 0.12.

B4DHE8|Q96DH6 (UniProt Q96DH6): the NP40-soluble protein abundance runs as follows: (concentration: 1mM) 1.02 ± 0.045; (concentration: 2mM) 1.02 ± 0.058; (concentration: 4mM) 0.994 ± 0.065; (concentration: 6mM) 0.993 ± 0.08; (concentration: 8mM) 0.983 ± 0.071; (concentration: 10mM) 0.972 ± 0.079.

On to G8JLQ3|P78537|P78537-2 (UniProt P78537), for which the NP40-soluble protein abundance (concentration: 1mM) came to 0.965 ± 0.12; the NP40-soluble protein abundance (concentration: 2mM) amounted to 0.88 ± 0.076; the NP40-soluble protein abundance (concentration: 4mM) worked out at 0.834 ± 0.1; the NP40-soluble protein abundance (concentration: 6mM) amounted to 0.861 ± 0.12; the NP40-soluble protein abundance (concentration: 8mM) stood at 0.816 ± 0.032; the NP40-soluble protein abundance (concentration: 10mM) was 0.702 ± 0.15.

For the target “A0A0J9YW36|Q9NZ72|Q9NZ72-2 (UniProt Q9NZ72)”, the NP40-soluble protein abundance by setting is: (concentration: 1mM) 1.03 ± 0.25; (concentration: 2mM) 1.21 ± 0.52; (concentration: 4mM) 0.979 ± 0.12; (concentration: 6mM) 1.18 ± 0.36; (concentration: 8mM) 0.945 ± 0.1; (concentration: 10mM) 0.863 ± 0.05.

Regarding A0A0C4DGQ5|P04632 (UniProt P04632), the NP40-soluble protein abundance (concentration: 1mM) was 0.9315 ± 0.0081; the NP40-soluble protein abundance (concentration: 2mM) is 0.964 ± 0.077; the NP40-soluble protein abundance (concentration: 4mM) was 0.923 ± 0.022; the NP40-soluble protein abundance (concentration: 6mM) came to 0.884 ± 0.039; the NP40-soluble protein abundance (concentration: 8mM) is 0.885 ± 0.0089; the NP40-soluble protein abundance (concentration: 10mM) was 0.875 ± 0.06.

H3BTR4|Q96BT3 (UniProt Q96BT3): the NP40-soluble protein abundance stood at 1.32 ± 0.023 (concentration: 1mM); 1.41 ± 0.13 (concentration: 2mM); 1.52 ± 0.21 (concentration: 4mM); 1.72 ± 0.23 (concentration: 6mM); 1.68 ± 0.17 (concentration: 8mM); 1.87 ± 0.17 (concentration: 10mM).

For K7ELH7|K7ENE2|Q8IVV7 (UniProt Q8IVV7), the NP40-soluble protein abundance (concentration: 1mM) was found to be 1.04 ± 0.13; the NP40-soluble protein abundance (concentration: 2mM) is 0.979 ± 0.11; the NP40-soluble protein abundance (concentration: 4mM) came out at 1 ± 0.032; the NP40-soluble protein abundance (concentration: 6mM) was found to be 0.867 ± 0.075; the NP40-soluble protein abundance (concentration: 8mM) is 0.931 ± 0.094; the NP40-soluble protein abundance (concentration: 10mM) came out at 0.92918 ± 9.2e-06.

“A0A0A0MT22|M9MML4|P08575|P08575-2|X6R433 (UniProt P08575)”: the NP40-soluble protein abundance was determined as 0.946 ± 0.026 (concentration: 1mM); 0.9679 ± 0.0084 (concentration: 2mM); 0.9321 ± 0.0056 (concentration: 4mM); 0.967 ± 0.014 (concentration: 6mM); 0.918 ± 0.018 (concentration: 8mM); 0.943 ± 0.036 (concentration: 10mM).

For “A0A0A6YYA7|Q12851|Q12851-2 (UniProt Q12851)”, the NP40-soluble protein abundance reads like this: (concentration: 1mM) 1.02 ± 0.026; (concentration: 2mM) 1 ± 0.044; (concentration: 4mM) 1.03 ± 0.063; (concentration: 6mM) 0.994 ± 0.079; (concentration: 8mM) 0.994 ± 0.026; (concentration: 10mM) 0.998 ± 0.027.

With UniProt O14662-2|O14662-4|O14662-5, the NP40-soluble protein abundance (concentration: 1mM) was 0.98 ± 0.066; the NP40-soluble protein abundance (concentration: 2mM) came out at 0.94 ± 0.042; the NP40-soluble protein abundance (concentration: 4mM) turned out to be 0.993 ± 0.044; the NP40-soluble protein abundance (concentration: 6mM) is 0.974 ± 0.037; the NP40-soluble protein abundance (concentration: 8mM) was 0.983 ± 0.034; the NP40-soluble protein abundance (concentration: 10mM) is 0.921 ± 0.068.

Consider E9PHG5|Q6UW02 (UniProt Q6UW02), for which the NP40-soluble protein abundance runs as follows: (concentration: 1mM) 1.11 ± 0.13; (concentration: 2mM) 1.02 ± 0.16; (concentration: 4mM) 1.04 ± 0.13; (concentration: 6mM) 1.02 ± 0.17; (concentration: 8mM) 1.02 ± 0.1; (concentration: 10mM) 0.993 ± 0.086.

Turning to H0YNP8|Q99081-3|Q99081 (UniProt Q99081), the NP40-soluble protein abundance is, setting by setting: (concentration: 1mM) 0.923 ± 0.056; (concentration: 2mM) 0.935 ± 0.039; (concentration: 4mM) 0.915 ± 0.041; (concentration: 6mM) 0.938 ± 0.027; (concentration: 8mM) 0.916 ± 0.018; (concentration: 10mM) 0.921 ± 0.046.

As to TMEM120B (UniProt A0PK00), the NP40-soluble protein abundance reads like this: (concentration: 1mM) 0.948 ± 0.058; (concentration: 2mM) 1.05 ± 0.042; (concentration: 4mM) 1.04 ± 0.09; (concentration: 6mM) 0.894 ± 0.12; (concentration: 8mM) 1.15 ± 0.13; (concentration: 10mM) 1.13 ± 0.14.

For UniProt O15392|O15392-2, the NP40-soluble protein abundance runs as follows: (concentration: 1mM) 0.961 ± 0.1; (concentration: 2mM) 2.09 ± 1.6; (concentration: 4mM) 1.13 ± 0.09; (concentration: 6mM) 1.23 ± 0.031; (concentration: 8mM) 1.26 ± 0.092; (concentration: 10mM) 1.31 ± 0.16.

Turning to “H3BPD5|P78549|P78549-2|P78549-3 (UniProt P78549)”, the NP40-soluble protein abundance by setting is: (concentration: 1mM) 1.12 ± 0.16; (concentration: 2mM) 1.2 ± 0.029; (concentration: 4mM) 1.3 ± 0.1; (concentration: 6mM) 1.51 ± 0.2; (concentration: 8mM) 1.72 ± 0.19; (concentration: 10mM) 1.89 ± 0.12.

As for SLC25A20 (UniProt O43772), the NP40-soluble protein abundance runs as follows: (concentration: 1mM) 0.918 ± 0.088; (concentration: 2mM) 0.945 ± 0.037; (concentration: 4mM) 0.943 ± 0.012; (concentration: 6mM) 0.822 ± 0.099; (concentration: 8mM) 0.884 ± 0.028; (concentration: 10mM) 0.974 ± 0.0095.

Turning to “C9J381|P20839|P20839-2|P20839-3|P20839-4|P20839-5|P20839-6|P20839-7 (UniProt P20839)”, the NP40-soluble protein abundance by setting is: (concentration: 1mM) 0.999 ± 0.049; (concentration: 2mM) 0.9672 ± 0.0062; (concentration: 4mM) 0.933 ± 0.018; (concentration: 6mM) 0.695 ± 0.051; (concentration: 8mM) 0.61 ± 0.018; (concentration: 10mM) 0.581 ± 0.033.

Regarding “J3KP06|Q8WWI1|Q8WWI1-2|Q8WWI1-3|Q8WWI1-4 (UniProt Q8WWI1)”, the NP40-soluble protein abundance is 1.31 ± 0.026 (concentration: 1mM); 1.41 ± 0.07 (concentration: 2mM); 1.57 ± 0.067 (concentration: 4mM); 1.65 ± 0.07 (concentration: 6mM); 1.77 ± 0.057 (concentration: 8mM); 1.96 ± 0.042 (concentration: 10mM).

As to J3QTA6|Q9BRQ6 (UniProt Q9BRQ6), the NP40-soluble protein abundance runs as follows: (concentration: 1mM) 0.958 ± 0.12; (concentration: 2mM) 0.921 ± 0.073; (concentration: 4mM) 0.897 ± 0.087; (concentration: 6mM) 0.925 ± 0.13; (concentration: 8mM) 0.918 ± 0.093; (concentration: 10mM) 0.874 ± 0.067.

As to G3XAG1|Q96ME7|Q96ME7-3 (UniProt Q96ME7), the NP40-soluble protein abundance by setting is: (concentration: 1mM) 1.34 ± 0.038; (concentration: 2mM) 1.407 ± 0.0052; (concentration: 4mM) 1.58 ± 0.019; (concentration: 6mM) 1.71 ± 0.061; (concentration: 8mM) 1.88 ± 0.046; (concentration: 10mM) 2.06 ± 0.081.

For the target J3KTL2|Q07955 (UniProt Q07955), the NP40-soluble protein abundance is 1.41 ± 0.16 (concentration: 1mM); 1.53 ± 0.14 (concentration: 2mM); 1.7 ± 0.11 (concentration: 4mM); 1.93 ± 0.19 (concentration: 6mM); 1.89 ± 0.097 (concentration: 8mM); 1.98 ± 0.093 (concentration: 10mM).

Consider E9PDF6|O43795 (UniProt O43795), for which the NP40-soluble protein abundance by setting is: (concentration: 1mM) 2.78 ± 0.047; (concentration: 2mM) 2.71 ± 0.065; (concentration: 4mM) 2.65 ± 0.15; (concentration: 6mM) 2.65 ± 0.21; (concentration: 8mM) 2.82 ± 0.17; (concentration: 10mM) 2.67 ± 0.12.
